The text below walks through data of the supplement of paper PMC8728848.

What all share (experiment): glycan array binding signal (z-score within array); higher = stronger binding
Common to all, as to settings: glycan notation: IUPAC condensed, linker removed

Test [1] has as its target Gal(b1-4)GlcNAc(b1-3)[GlcNAc(b1-6)]Gal(b1-4)GlcNAc. Summed up: (§1)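 From the Consortium for Functional Glycomics database, 3228 arrays were curated, keeping only those whose protein sequence was available. Binding is given as a within-array Z-score averaged across arrays sharing a protein sequence and across linkers. Negative Z-scores can be read as non-binding.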
In a further test the target is Gal6S(b1-4)Glc6S. The method, boiled down: as §1
For another test, the target named is Glc(a1-6)Glc(a1-6)Glc. Summed up: as §1
Test [2] addresses GlcNAc(a1-4)Gal(b1-4)GlcNAc(b1-3)Gal(b1-4)GlcNAc. Summed up: as §1
Test [3] has as its target GlcNAc(b1-2)Man(a1-3)[GlcNAc(b1-4)][GlcNAc(b1-2)Man(a1-6)]Man(b1-4)GlcNAc(b1-4)GlcNAc. Summed up:
as §1

For test [4], the target named is GlcNAc(b1-3)Gal(b1-4)GlcNAc(b1-3)Gal(b1-4)GlcNAc(b1-2)[GlcNAc(b1-3)Gal(b1-4)GlcNAc(b1-3)Gal(b1-4)GlcNAc(b1-6)]Man(a1-6)[GlcNAc(b1-3)Gal(b1-4)GlcNAc(b1-3)Gal(b1-4)GlcNAc(b1-2)Man(a1-3)]Man(b1-4)GlcNAc(b1-4)[Fuc(a1-6)]GlcNAc. Summed up:
as §1

Test [5] has as its target GlcNAc(b1-3)Gal(b1-4)GlcNAc(b1-3)Gal(b1-4)GlcNAc(b1-3)Gal(b1-4)GlcNAc(b1-3)Gal(b1-4)GlcNAc(b1-2)Man(a1-3)[GlcNAc(b1-3)Gal(b1-4)GlcNAc(b1-3)Gal(b1-4)GlcNAc(b1-3)Gal(b1-4)GlcNAc(b1-3)Gal(b1-4)GlcNAc(b1-2)Man(a1-6)]Man(b1-4)GlcNAc(b1-4)[Fuc(a1-6)]GlcNAc. Summed up:
as §1

Test [6] has as its target GlcNAc(b1-3)Gal(b1-4)GlcNAc(b1-3)Gal(b1-4)GlcNAc(b1-3)Gal(b1-4)GlcNAc(b1-3)Gal(b1-4)GlcNAc(b1-2)[GlcNAc(b1-3)Gal(b1-4)GlcNAc(b1-3)Gal(b1-4)GlcNAc(b1-3)Gal(b1-4)GlcNAc(b1-3)Gal(b1-4)GlcNAc(b1-6)]Man(a1-6)[GlcNAc(b1-3)Gal(b1-4)GlcNAc(b1-3)Gal(b1-4)GlcNAc(b1-3)Gal(b1-4)GlcNAc(b1-3)Gal(b1-4)GlcNAc(b1-2)Man(a1-3)]Man(b1-4)GlcNAc(b1-4)[Fuc(a1-6)]GlcNAc. Summed up:
as §1

In the next test the target is Kdn(a2-3)Gal(b1-4)GlcNAc. The method, boiled down:
as §1

The target in a further test is Neu5Ac(a2-3)Gal. The method, boiled down:
as §1

In test [7] the target is Neu5Ac(a2-3)Gal(b1-3)GlcNAc(b1-2)Man. The method, boiled down: as §1
Test [8] deals with Neu5Ac(a2-3)Gal(b1-3)[Fuc(a1-4)]GlcNAc(b1-3)Gal(b1-4)[Fuc(a1-3)]GlcNAc. Summed up:
as §1

For test [9], the target named is Neu5Ac(a2-3)Gal(b1-3)[Neu5Ac(a2-6)]GalNAc. The method, boiled down:
as §1

For test [10], the target named is Neu5Ac(a2-3)Gal(b1-4)GlcNAc(b1-3)Gal(b1-4)GlcNAc(b1-3)Gal(b1-4)GlcNAc(b1-2)Man(a1-3)[Neu5Ac(a2-3)Gal(b1-4)GlcNAc(b1-3)Gal(b1-4)GlcNAc(b1-3)Gal(b1-4)GlcNAc(b1-2)Man(a1-6)]GalNAc. Summed up:
as §1

In test [11] the target is Neu5Ac(a2-3)Gal(b1-4)GlcNAc(b1-3)Gal(b1-4)[Fuc(a1-3)]GlcNAc. Summed up:
as §1

Test [12] addresses Neu5Ac(a2-3)Gal(b1-4)GlcNAc(b1-6)[Neu5Ac(a2-3)Gal(b1-3)]GalNAc. Summed up: as §1
The target of test [13] is Neu5Ac(a2-3)Gal(b1-4)[Fuc(a1-3)]GlcNAc(b1-3)GalNAc. The method, boiled down: as §1
The target of test [14] is Neu5Ac(a2-3)Gal(b1-4)[Fuc(a1-3)]GlcNAc(b1-6)[Gal(b1-3)]GalNAc. The method, boiled down: as §1
For test [15], the target named is Neu5Ac(a2-3)[GalNAc(b1-4)]Gal(b1-4)Glc. Summed up:
as §1

Test [16] addresses Neu5Ac(a2-6)Gal(b1-4)GlcNAc(b1-2)Man(a1-3)[Neu5Ac(a2-6)Gal(b1-4)GlcNAc(b1-2)Man(a1-6)]Man(b1-4)GlcNAc(b1-4)[Fuc(a1-6)]GlcNAc. Summed up: as §1
The target of test [17] is Neu5Ac(a2-6)Gal(b1-4)GlcNAc(b1-3)Gal(b1-4)GlcNAc(b1-3)Gal(b1-4)GlcNAc(b1-2)Man(a1-3)[Neu5Ac(a2-6)Gal(b1-4)GlcNAc(b1-3)Gal(b1-4)GlcNAc(b1-3)Gal(b1-4)GlcNAc(b1-2)Man(a1-6)]GalNAc. Summed up: as §1
Test [18] addresses Neu5Ac(a2-6)Gal(b1-4)GlcNAc(b1-3)Gal(b1-4)GlcNAc(b1-3)[Neu5Ac(a2-6)Gal(b1-4)GlcNAc(b1-3)Gal(b1-4)GlcNAc(b1-6)]GalNAc. The method, boiled down: as §1
Test [19] addresses Neu5Ac(a2-8)Neu5Gc(a2-3)Gal(b1-4)GlcNAc. Summed up:
as §1

For test [20], the target named is Neu5Gc(a2-3)Gal(b1-4)[Fuc(a1-3)]GlcNAc. Summed up:
as §1

The sample as a whole holds a higher share of the strongest signals than the screen did.

B1: PX9961T-pdi-555-33-555 (Parabacteroides distasonis) (protein)
chain: FDEETAFQSPTLVYVNTVASLYNNMFKIMGNDRHVYDLNTFSSDEAMLPCRIGDWEDGGLWQNIFLHRWGTMNDLTKNSWDFLYEQIGKCNQSVDKLQAFAEEQPDVEYFKVYLEEVRAVRAFFYYELLDLFARVPLVTSSTTPMSEVKQSERSVVFNFVRSELEEALPYLSDNRSNQKGEYYGRITKPVAYMILAKLALNAEVYADDNWTDGNRPAGKNIKFTVDGKEMNAWEATIAYVDKLEALGYKLQGNFSENFAVANETSVENIFTVPMDPVAYPDAKDYNLVRTRHYDHATAYGQSGWNGSCATVKAMNVFKFGTADEDPRCKLTYFTGEVTGPDGKTIYTEWDGQKVPLKYEPNAPKVYMDASDGLLVKTAGARMAKYEFDQNAQDGGNLHGNDCVIFRFADALLMKAEAKIRLGQNGDDEVNQVRNRVGAKPLQNVTLDTLLDERMLELAWEGVRRQDLIRFGKFTEATVDRYVGVKHFASSLDYQEDKTGYTTVFSIYADILSLNPNLTQNPGY
As to B1, the “glycan array binding signal (z-score)” value is -0.222 in [1]; -0.372 with Gal6S(b1-4)Glc6S; 0.357 in the test with Glc(a1-6)Glc(a1-6)Glc; -0.402 in test [2]; -0.416 in test [3]; -0.298 in test [4]. Also, the “glycan array binding signal (z-score)” value is 0.229 in test [5]; -0.523 in test [6]; -0.683 with Kdn(a2-3)Gal(b1-4)GlcNAc; -0.213 with Neu5Ac(a2-3)Gal; -0.451 in test [7]; -0.031 in test [8]. Moreover, the “glycan array binding signal (z-score)” value in test [9] was -0.194; in test [10], 1.63; in test [11], -0.528; in [12], 1.08; in test [13], 1.68; in test [14], -0.177. In addition, the “glycan array binding signal (z-score)” value is 1.56 in test [15]; -0.612 in test [16]; 0.737 in [17]; 1.82 in test [18]; 20.7 in test [19]; 0.358 in test [20].
